Source: PubChem (National Center for Advancing Translational Sciences (NCATS))
TDP1 cell CPT: growth inhibition of DT40 Tdp1-/-;hTDP1 cells with camptothecin (screen for TDP1 inhibitors); chicken DT40 Tdp1-/-;hTDP1 cells + 20 nM CPT, ATP luminescence, 48 h; Potency, µM (top dose mostly 46.2 µM), without a hit: top-dose activity change, negative = growth inhibition, actives largely listed as inhibitors; 12% of 420,000 active; AID 686979; further: potency means the concentration at half of the fitted maximal effect; nearly all actives have a fitted effect of over 55% in size
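Cell growth measured by CellTiter-Glo luminescence after a minimum 48 h, 37 C compound exposure with 20 nM CPT in Tdp1-knockout DT40 cells stably expressing hTDP1, seeded 400/well; qHTS titration format.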
IL1B secr inh: inhibitors of inflammasome signaling (IL-1 beta secretion). THP-1 LPS/ATP IL-1B secretion, AlphaLISA, 16 h; active compounds read low. 4.7% of 360,000 active. activity change, % at 57.5 µM; in the data active means activity change below about -50%; inconclusive means mostly about -30% to -49%
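Secreted IL-1B measured by AlphaLISA bead assay after 16 h compound exposure of THP-1 cells; compounds (final up to 57.5 uM) added 1 h before LPS (250 ng/mL) and ATP (1.25 mM) stimulation; lower signal means less secretion.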
HT1080 IDH1KD tx: toxicity to HT-1080 IDH1 knockdown cells (counter line); HT-1080 IDH1 knockdown viability, ATP luminescence, 48 h; Potency, µM (titrated, usually from 46.1 µM), for the others: top-dose activity, negative = toxicity, usual class: cytotoxic; 2% of 360,000 active; AID 686971;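 further: potency means the concentration at half of the fitted maximal effect; 0% = DMSO wells and -100% = cell-free medium wells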
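In this qHTS, HT-1080 cells depleted of IDH1 are exposed for 48 h at 37 °C to compound titrations. Toxicity is scored from CellTiter-Glo luminescence, with DMSO as full viability and medium alone as none.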
DT40 TDP1 no CPT: qHTS for Inhibitors of human tyrosyl-DNA phosphodiesterase 1 (TDP1): qHTS in cells in absence of CPT. 15% of 420,000 active. DT40 Tdp1-/- hTDP1 cells, no CPT, ATP luminescence, 48 h. Potency, µM (titrated, usually from 46.2 µM), for inactives: at the highest dose activity change, negative = growth inhibition, most hits filed as inhibitors; further: potency means the concentration at half of the fitted maximal effect; nearly all actives have a fitted effect of over 55% in size
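Cells were dispensed at 400 per well, compounds added by pin tool, plates incubated ≥48 hr at 37 °C, then CellTiter-Glo added for 30 min at room temperature before luminescence reading. Line: DT40 Tdp1-/- complemented with hTDP1; camptothecin omitted.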
HT1080-NT tox: kills 2HG-producing HT-1080-NT fibrosarcoma cells. HT-1080-NT fibrosarcoma viability, CellTiter-Glo ATP luminescence, 48 h. Potency, µM (series often up to 46.1 µM), without a hit: at the top dose activity, negative = less viability, hits mostly cytotoxic. 1.6% of 360,000 active. AID 686970;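 further: NT is the 2HG producing partner of a matched IDH1 knockdown line; potency means the concentration at half of the fitted maximal effect; 0% = DMSO-treated cells and -100% = media-only wells without cells; nearly all actives have a fitted effect of over 55% in size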
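750 cells/well, RPMI + 5% FBS; 2 h settle, compound pin-transfer, 48 h at 37 degrees C. CellTiter-Glo 10 min RT, luminescence. Normalized to DMSO and media-only wells.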
Active calls of the source: *; u = inconclusive; x = no result shown; [ ] = remark or other dose. Only some compounds are listed: those with a hit (about 19% of all), similar ones and a draw of the others. Unless noted, the call rests on the fitted dose curve; in most records, active means well fitted curve in the direction sought with a large enough effect; inconclusive means small, poorly fitted or top-dose-only effect, or another doubt; inactive means no such curve, though single readings can be large; an effect the other way counts as inactive or inconclusive. Unless noted, on the % scale 0 is the no-effect control and ±100 the full control effect.

SMILES	TDP1 cell CPT	IL1B secr inh	HT1080 IDH1KD tx	DT40 TDP1 no CPT	HT1080-NT tox
Cc1ccc2c(c1)c1c(n2CC(O)Cn2c(C)nc3ccccc32)/C(=N\O)CCC1 (stereo not drawn)	23.1µM*	-3.2	u	23.1µM*	20.6µM*
COc1ncc2nc(-c3cn(C)c4ccccc34)c(=O)n(CCC#N)c2n1	-10.9%	x	x	0.4%	x
Cc1ccc(-n2nc3c(c2NC(=O)CC(C)C)CS(=O)C3)cc1 (stereo not drawn)	-0.1%	9.3	0.8%	-2.0%	1.9%
CCOC(=O)c1ccccc1NC(=O)CSc1ncc(CO)n1Cc1ccc(C)cc1	14.6µM*	x	x	-80.8%	x
Nc1c(C(=O)NCCc2ccccc2)nnn1CC(=O)Nc1ccc(Cl)cc1	4.4%	x	x	-6.6%	x
O=C1C=CC(=O)N1Cc1ccncc1	8.8%	-14.3	13.1%	-2.9%	5.6%
Cn1c(=O)c2c(nc(CN3CCN(c4ccc(F)cc4)CC3)n2Cc2ccccc2F)n(C)c1=O	10.3µM*	1.6	-0.6%	8.2µM*	-7.5%
Cc1cccc(COc2ncnc3nc[nH]c23)c1	u	11.6	-3.2%	13µM*	-14.5%
CN(c1ccc([N+](=O)[O-])cc1/C=N/NC(=O)COc1ccccc1)C1CCCCC1	u	-3.0	-12.3%	16.4µM*	-10.5%
OC[C@H]1O[C@@H](c2nc3ccc(-c4nc(-c5cccs5)no4)cc3[nH]2)C[C@@H]1O	u	-15.2	-9.7%	u	-8.2%
CCSC1=N/C(=C\c2ccccc2)C(=O)N1c1ccc(OC)cc1	u	-5.2	10.7%	20.6µM*	25.5%
CON(C)c1nc(OCCNC(=O)OCc2ccc(Cl)cc2Cl)nc(N(C)C)n1	16.4µM*	44.5	5.3%	8.2µM*	4.0%
O=C(N/N=C/C(Br)=C/c1ccccc1)C1CC1	8.2µM*	-75.7*	-26.7%	13µM*	-26.4%
Cc1ccc(S(=O)(=O)Oc2ccc(/C=N/NC(=O)c3nn(C)cc3[N+](=O)[O-])cc2)cc1	20.3%	-10.0	-21.4%	u	-28.5%
C[C@H]1CCCCO[C@H](CN(C)Cc2ccc(C(=O)O)cc2)[C@@H](C)CN([C@@H](C)CO)C(=O)c2cc(NS(=O)(=O)c3cn(C)cn3)ccc2O1	10.9%	23.0	4.0%	u	3.4%
Cc1cccc(NS(=O)(=O)c2ccc(C(=O)NCC(c3ccco3)N3CCCCC3)cc2)c1C (stereo not drawn)	u	u	-10.0%	23.1µM*	-15.3%
COc1ccccc1CCC(=O)OCC(=O)Nc1ccc(S(N)(=O)=O)cc1	0.0%	47.5	17.9%	-8.9%	13.5%
CC(C)CC(=O)NC(=S)Nc1nc(-c2cccc3ccccc23)cs1	-16.6%	22.9	u	20.6µM*	-15.9%
O=C(O)c1ccccc1C(=O)NNc1ccc(F)cc1	-1.3%	-8.2	8.2µM*	-3.5%	u
CC(=O)c1ccccc1OCCCN1CCCCC1	-2.5%	-8.2	-0.3%	-18.8%	0.0%
COc1ccc(C(=O)c2cc([N+](=O)[O-])ccc2N2CCCC2)cc1	3.26µM*	11.9	3.26µM*	5.17µM*	3.26µM*
O=C1CCc2cc(S(=O)(=O)NC3CCCCC3)ccc2N1	6.6%	12.6	3.4%	-10.9%	2.0%
O=C(NCC(c1cccnc1)N1CCc2ccccc21)C(=O)Nc1ccccc1F (stereo not drawn)	7.31µM*	x	x	u	x
CCCCc1c(-c2ccccc2)ncn1CCc1ccccc1OC	u	u	u	16.4µM*	u
COc1cccc(Cn2c(CNS(=O)(=O)c3ccc(F)c(Cl)c3)nc3cccnc32)c1	u	x	x	10.3µM*	x
SMILES	TDP1 cell CPT	IL1B secr inh	HT1080 IDH1KD tx	DT40 TDP1 no CPT	HT1080-NT tox
CC(C)=C(NC(=O)c1ccccc1Cl)C(=O)NCCc1nc2ccccc2[nH]1	9.6%	7.4	3.0%	11.1%	2.9%
Cc1ccc(NC(=O)CN(C)C(=O)c2ccc(OCc3cn4ccccc4n3)cc2)cc1	u	31.7	-4.9%	-21.5%	-4.1%[9.24 µM]
COc1cc2c(cc1OC)CN(C(=S)Nc1ccc(Cl)cc1)CC2	-6.0%	-2.9	2.0%	-10.8%	-1.8%
COc1ccc(Br)cc1S(=O)(=O)NCCCN1CCOCC1	-7.7%	-12.2	0.5%	-13.6%	0.0%
CC(C)(C)OC(=O)N1CCC[C@H]1c1nnc(SCc2cccc(Cl)c2)o1	-0.8%	-14.1	-0.2%	-29.2%	3.8%
Cc1ccc2nc(-c3ccc(NC(=O)c4ccc(S(C)(=O)=O)cc4)cc3)sc2c1	20.6µM*	x	x	u	x
COc1ccc(C(=O)N2CCC3(CCCN(c4cccc(-c5ccccc5)c4)C3)CC2)cc1	u	x	x	20.6µM*	x
COCCCNc1c2c(nc3ccccc13)CCC2	u	33.3	0.6%	u	0.0%
Cc1c(C(=O)OCCOc2ccccc2)[nH]c2c1C(=O)CC(c1ccc(C(C)(C)C)cc1)C2 (stereo not drawn)	-26.4%	x	x	u	x
COc1ccc(CCNC(=O)c2cc(=O)c3cc(C)cc(C)c3o2)cc1OC	20.6µM*	x	x	23.1µM*	x
O=C(Nc1nnc(-c2ccc3c(c2)CCCC3)o1)c1c(F)cccc1F	10.4%	3.2	-23.9%	-19.0%	-14.5%
COc1ccc(C(=O)NCCCNC(=O)c2cnccn2)cc1Br	-0.5%	21.7	14.3%	-6.9%	-0.4%
Cc1cc(-c2ccccc2)nc(N(C)NC(=O)c2ccc(Cl)cc2)c1S(C)(=O)=O	14.6µM*	-26.6	-0.6%	20.6µM*	-6.6%
